Drawing on publication PMC11062922 (Nature Chemical Biology, 2023), this text covers potency estimated from few doses for 4 compounds.

What all share (parameters): species or system human, MV4-11 + K-562 + COLO205 + SK-N-BE2 + OVCAR-8
One assay has as its system ADCK1. To be noted: read-out: apparent Kd, compound concentrations: 100 nM and 1000 nM (sheet 'Samples'), n = 1.
The test system of another assay is CLK1. The note with it: read-out: apparent Kd, compound concentrations: 100 nM and 1000 nM (sheet 'Samples'), n = 1.
A further assay has as its system CLK2. To be noted: read-out: apparent Kd, compound concentrations: 100 nM and 1000 nM (sheet 'Samples'), n = 1.
For the next assay, the system named is CLK4. The note with it: read-out: apparent Kd, compound concentrations: 100 nM and 1000 nM (sheet 'Samples'), n = 1.
A further assay has as its system T1, DJA1.
T1 construct: gene DNAJA1
The note with it: read-out: apparent Kd; compound concentrations: 100 nM and 1000 nM (sheet 'Samples'), CATDS: 8.1274220944096601E-2; n = 1.

A further assay relates to MAPK14. The note with it: read-out: apparent Kd; compound concentrations: 100 nM and 1000 nM (sheet 'Samples'), CATDS: 9.4734585023085197E-2; n = 1.
The test system of another assay is NQO2. To be noted: read-out: apparent Kd; compound concentrations: 100 nM and 1000 nM (sheet 'Samples'), CATDS: 8.1973384609640695E-2; n = 1.
In the next assay the test system is PIP4K2C. To be noted: read-out: apparent Kd; compound concentrations: 100 nM and 1000 nM (sheet 'Samples'), CATDS: 7.6274821078241906E-2; n = 1.
The next assay deals with STK16. To be noted: read-out: apparent Kd; compound concentrations: 100 nM and 1000 nM (sheet 'Samples'), CATDS: 8.9736368471695804E-2; n = 1.
The subject of a further assay is TESK2. To be noted: read-out: apparent Kd; compound concentrations: 100 nM and 1000 nM (sheet 'Samples'), CATDS: 7.0727879355670806E-2; n = 1.
In the next assay the test system is TGFBR2. The note with it: read-out: apparent Kd; compound concentrations: 100 nM and 1000 nM (sheet 'Samples'), CATDS: 7.2410579705908001E-2; n = 1.
The test system of a further assay is ATM. To be noted: read-out: apparent Kd; compound concentrations: 100 nM and 1000 nM (sheet 'Samples'), CATDS: 0.154535696206207; n = 1.
A further assay concerns CDC42BPG. The note with it: read-out: apparent Kd, n = 1.
In the next assay the test system is CDKL5. To be noted: read-out: apparent Kd, n = 1.
Another assay concerns PIK3CD. To be noted: read-out: apparent Kd; compound concentrations: 100 nM and 1000 nM (sheet 'Samples'), CATDS: 0.16747258598029099; n = 1.
A further assay relates to PRKAG2. To be noted: read-out: apparent Kd, n = 1.
For another assay, the system named is ADRBK1. To be noted: read-out: apparent Kd, n = 1.
In the next assay the test system is AURKA. The note with it: read-out: apparent Kd; compound concentrations:100 nM and 1000 nM (sheet 'Samples'); n = 1.
The next assay deals with CDC42BPA. The note with it: read-out: apparent Kd; compound concentrations:100 nM and 1000 nM (sheet 'Samples'); n = 1.
The subject of a further assay is CDC42BPB. To be noted: read-out: apparent Kd; compound concentrations:100 nM and 1000 nM (sheet 'Samples'); n = 1.
Another assay relates to CDK6. The note with it: read-out: apparent Kd; compound concentrations:100 nM and 1000 nM (sheet 'Samples'); n = 1.
For a further assay, the system named is CHEK1. The note with it: read-out: apparent Kd; compound concentrations:100 nM and 1000 nM (sheet 'Samples'); n = 1.
For the next assay, the system named is CSNK1G1. The note with it: read-out: apparent Kd; compound concentrations:100 nM and 1000 nM (sheet 'Samples'); n = 1.
The next assay relates to FN3KRP. The note with it: read-out: apparent Kd; compound concentrations:100 nM and 1000 nM (sheet 'Samples'); n = 1.
Another assay relates to MTHFD1. To be noted: read-out: apparent Kd; compound concentrations:100 nM and 1000 nM (sheet 'Samples'); n = 1.
The next assay concerns NUAK1. To be noted: read-out: apparent Kd; compound concentrations:100 nM and 1000 nM (sheet 'Samples'); n = 1.
The test system of the next assay is NUAK2. To be noted: read-out: apparent Kd; compound concentrations:100 nM and 1000 nM (sheet 'Samples'); n = 1.
The test system of the next assay is PDXK. To be noted: read-out: apparent Kd; compound concentrations:100 nM and 1000 nM (sheet 'Samples'); n = 1.
The next assay has as its system PKN1. To be noted: read-out: apparent Kd; compound concentrations:100 nM and 1000 nM (sheet 'Samples'); n = 1.
In another assay the test system is PKN2. The note with it: read-out: apparent Kd; compound concentrations:100 nM and 1000 nM (sheet 'Samples'); n = 1.
The test system of a further assay is PRKAA1. To be noted: read-out: apparent Kd; compound concentrations:100 nM and 1000 nM (sheet 'Samples'); n = 1.
A further assay concerns PRKACA. The note with it: read-out: apparent Kd; compound concentrations: 100 nM and 1000 nM (sheet 'Samples'), CATDS: 9.7859849759824202E-2; n = 1.
A further assay concerns PRKACB. The note with it: read-out: apparent Kd; compound concentrations:100 nM and 1000 nM (sheet 'Samples'); n = 1.
A further assay has as its system PRKAG1. The note with it: read-out: apparent Kd; compound concentrations:100 nM and 1000 nM (sheet 'Samples'); n = 1.
The test system of a further assay is PRKCA. To be noted: read-out: apparent Kd; compound concentrations:100 nM and 1000 nM (sheet 'Samples'); n = 1.
Another assay relates to PRKCB. The note with it: read-out: apparent Kd; compound concentrations:100 nM and 1000 nM (sheet 'Samples'); n = 1.
Another assay concerns PRKCD. To be noted: read-out: apparent Kd; compound concentrations:100 nM and 1000 nM (sheet 'Samples'); n = 1.
For the next assay, the system named is PRKCQ. The note with it: read-out: apparent Kd; compound concentrations:100 nM and 1000 nM (sheet 'Samples'); n = 1.
Another assay concerns PRKG1. The note with it: read-out: apparent Kd; compound concentrations:100 nM and 1000 nM (sheet 'Samples'); n = 1.
In the next assay the test system is PRKX;PRKY. The note with it: read-out: apparent Kd; compound concentrations:100 nM and 1000 nM (sheet 'Samples'); n = 1.
A further assay concerns ROCK1. The note with it: read-out: apparent Kd; compound concentrations:100 nM and 1000 nM (sheet 'Samples'); n = 1.
The subject of the next assay is ROCK2. To be noted: read-out: apparent Kd; compound concentrations:100 nM and 1000 nM (sheet 'Samples'); n = 1.
For another assay, the system named is RPS6KA5. The note with it: read-out: apparent Kd; compound concentrations:100 nM and 1000 nM (sheet 'Samples'); n = 1.
In another assay the test system is RPS6KB1. To be noted: read-out: apparent Kd; compound concentrations:100 nM and 1000 nM (sheet 'Samples'); n = 1.
Setting [1] is: compound concentrations:100 nM and 1000 nM (sheet 'Samples').

Read-outs that look alike come from different tables or passages of the source.

As to `CCOc1ccc2c(-c3ccnc(Nc4cc(OC)cc(C(F)(F)F)c4)n3)cnn2n1` [GW807982X_KCGS], the potency estimated from few doses in the assay with ADCK1 (CATDS: 7.5755485484616303E-2) is 1800 nM; in the assay on CLK1 (CATDS: 0.119172303588979) it was 672 nM; with CLK2 (CATDS: 0.34791334092069898), 132 nM; in the assay with CLK4 (CATDS: 0.107849742816713), 811 nM; in the assay with DJA1 it was 1500 nM; in the assay with MAPK14, 1050 nM. Besides, the potency estimated from few doses in the assay with NQO2 was 1470 nM; in the assay with PIP4K2C it was 1760 nM; in the assay on STK16 it was 1190 nM; in the assay on TESK2, 2180 nM; in the assay with TGFBR2 it was 2040 nM.

With `CCOc1ccc2c(-c3ccnc(Nc4cccc(C(F)(F)F)c4)n3)cnn2n1` [GW811761X], the potency estimated from few doses was 1140 nM in the assay with ADCK1 (CATDS: 8.5431360664487602E-2); 257 nM in the assay on ATM; 2020 nM in the assay with CDC42BPG (compound concentrations: 100 nM and 1000 nM (sheet 'Samples'), CATDS: 7.3873319351317801E-2); 644 nM in the assay with CDKL5 (compound concentrations: 100 nM and 1000 nM (sheet 'Samples'), CATDS: 0.103192047261391); 667 nM in the assay on CLK1 (CATDS: 0.10181470937503199); 49.8 nM in the assay on CLK2 (CATDS: 0.42234286586488101). Besides, the potency estimated from few doses in the assay on CLK4 (CATDS: 0.12045713212899201) is 438 nM; in the assay on PIK3CD, 220 nM; in the assay with PRKAG2 (compound concentrations: 100 nM and 1000 nM (sheet 'Samples'), CATDS: 7.6138264702913502E-2), 1760 nM.

For the compound `COc1ccc(O)c(C(=O)c2ccc(C(=O)O[C@@H]3CCCNC[C@H]3NC(=O)c3ccncc3)cc2)c1F.Cl` [RO0480500-002], the potency estimated from few doses is 119 nM in the assay with ADRBK1 (setting [1]); 693 nM in the assay on AURKA; 413 nM in the assay on CDC42BPA; 51.3 nM with CDC42BPB; 630 nM in the assay on CDC42BPG (setting [1]); 2090 nM in the assay with CDK6. Besides, the potency estimated from few doses in the assay on CDKL5 (setting [1]) is 237 nM; in the assay with CHEK1, 26.5 nM; in the assay on CSNK1G1, 2260 nM; with FN3KRP it was 764 nM; in the assay on MTHFD1, 1020 nM; in the assay on NUAK1, 16.5 nM. The potency estimated from few doses is 150 nM in the assay with NUAK2; 1410 nM with PDXK; 116 nM in the assay on PKN1; 241 nM in the assay with PKN2; 485 nM with PRKAA1; 12.8 nM with PRKACA. In addition, the potency estimated from few doses is 21.1 nM with PRKACB; 1510 nM in the assay with PRKAG1; 75 nM in the assay on PRKAG2 (setting [1]); 227 nM in the assay with PRKCA; 506 nM with PRKCB; 25.7 nM in the assay with PRKCD. For the same compound, the potency estimated from few doses in the assay on PRKCQ was 769 nM; with PRKG1, 4.47 nM; in the assay with PRKX;PRKY, 40.2 nM; with ROCK1, 19.2 nM; in the assay on ROCK2 it was 19.1 nM; with RPS6KA5 it was 75 nM. Besides, the potency estimated from few doses with RPS6KB1 was 38.6 nM.

As for `Nc1cccc(-c2ccc3c(N)n[nH]c3c2)n1` [GSK2192730A], the potency estimated from few doses in the assay with ADRBK1 (compound concentrations: 100 nM and 1000 nM (sheet 'Samples'), CATDS: 1) is 1750 nM.
